Of roughly 8,800 targets only a part is listed; those with a hit were picked by preference. About 0.5% of all pairs of compound and target were hits. Unmarked numbers belong to inactive results.
Experiments:
Assay in all cases: log2 fold change, soluble protein after heating vs DMSO (PISA); higher = thermal stabilisation; K562 lysate, 10 uM; active = over 0.2 and 3.5 SD of the protein, either way, in both replicates (recomputed)
[1] = compound: CS(=O)(=O)CCNCc1ccc(-c2ccc3ncnc(Nc4ccc(OCc5cccc(F)c5)c(Cl)c4)c3c2)o1 [lapatinib]
Outline: (§1)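 A 30 min treatment with 10 μM compound was applied to crude K562 extract at 1 mg/mL protein in PBS pH 7.4 with 1 mM MgCl2. Heating for 3 min spanned 48°C-58°C, after which aliquots were pooled, adjusted to 0.5% NP-40 at 4°C and spun at 21,000xg for 90 min. TMTpro 16plex LC-MS/MS of the supernatant, with channel sums equalised, gave values recorded as log-two fold change in thermal stability against solvent controls, from duplicates.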

[2] = compound: CS(=O)(=O)N1CCN(Cc2cc3nc(-c4cccc5[nH]ncc45)nc(N4CCOCC4)c3s2)CC1 [pictilisib]
Outline: as §1

[3] = compound: C[C@@H](Oc1cc(-c2cnn(C3CCNCC3)c2)cnc1N)c1c(Cl)ccc(F)c1Cl [crizotinib]
Outline: as §1

[4] = compound: C[C@H](C1=CC=C(C=C1)C(=O)NC2=C3C=CNC3=NC=C2)N
Outline: as §1

[5] = compound: C[C@H](Nc1ncnc2nc[nH]c12)c1cc2cccc(Cl)c2c(=O)n1-c1ccccc1 [duvelisib]
Outline: as §1

[6] = compound: Cc1cc(Nc2cc(CN3CCOCC3)c3nc(C)c(Cc4ccc(Cl)cc4F)n3n2)n[nH]1 [gandotinib]
Outline: as §1

[7] = compound: Cc1cc(Nc2cc(N3CCN(C)CC3)nc(Sc3ccc(NC(=O)C4CC4)cc3)n2)n[nH]1 [tozasertib]
Outline: as §1

[8] = compound: Cc1ccc(-n2nc(C(C)(C)C)cc2NC(=O)Nc2ccc(OCCN3CCOCC3)c3ccccc23)cc1 [doramapimod]
Outline: as §1

[9] = compound: Cc1ccc(NC(=O)c2ccc(CN3CC[C@H](N(C)C)C3)c(C(F)(F)F)c2)cc1Nc1nccc(-c2cncnc2)n1 [bafetinib]
Outline: as §1

[10] = compound: Cc1cccc(CC(=O)N2CCc3c2ccc(-c2cn(C)c4ncnc(N)c24)c3F)n1
Outline: as §1

[11] = compound: Cc1cn(-c2cc(NC(=O)c3ccc(C)c(Nc4nccc(-c5cccnc5)n4)c3)cc(C(F)(F)F)c2)cn1 [nilotinib]
Outline: as §1

[12] = compound: Cc1nc(Nc2n[nH]c3c2CN(C(=O)N[C@H](CN(C)C)c2ccccc2)C3(C)C)c2sccc2n1
Outline: as §1

[13] = compound: Cc1nc(Nc2ncc(C(=O)Nc3c(C)cccc3Cl)s2)cc(N2CCN(CCO)CC2)n1 [dasatinib]
Outline: as §1

[14] = compound: Cc1ncc(-c2ccnc(Nc3ccc(S(C)(=O)=O)cc3)n2)n1C(C)C
Outline: as §1

[15] = compound: Cn1cc(-c2ccc3c(c2)CCN3C(=O)Cc2cccc(C(F)(F)F)c2)c2c(N)ncnc21
Outline: as §1

[16] = compound: Cn1cc(CNCC2CCN(c3ncc(C(=O)NO)cn3)CC2)c2ccccc21 [quisinostat]
Outline: as §1

[17] = compound: Cn1cncc1[C@@](N)(c1ccc(Cl)cc1)c1ccc2c(c1)c(-c1cccc(Cl)c1)cc(=O)n2C [tipifarnib]
Outline: as §1

[18] = compound: NC(=O)Nc1cc(-c2cccc(F)c2)sc1C(=O)N[C@H]1CCCNC1
Outline: as §1

[19] = compound: NC(=O)c1cnc(N[C@@H]2CCCC[C@@H]2N)nc1Nc1cccc(-n2nccn2)c1
Outline: as §1

[20] = compound: NC1(c2ccc(-c3nc4ccn5c(=O)[nH]nc5c4cc3-c3ccccc3)cc2)CCC1
Outline: as §1

Sequence of UniProt Q9Y484 (Q9Y484 whole entry, looked up): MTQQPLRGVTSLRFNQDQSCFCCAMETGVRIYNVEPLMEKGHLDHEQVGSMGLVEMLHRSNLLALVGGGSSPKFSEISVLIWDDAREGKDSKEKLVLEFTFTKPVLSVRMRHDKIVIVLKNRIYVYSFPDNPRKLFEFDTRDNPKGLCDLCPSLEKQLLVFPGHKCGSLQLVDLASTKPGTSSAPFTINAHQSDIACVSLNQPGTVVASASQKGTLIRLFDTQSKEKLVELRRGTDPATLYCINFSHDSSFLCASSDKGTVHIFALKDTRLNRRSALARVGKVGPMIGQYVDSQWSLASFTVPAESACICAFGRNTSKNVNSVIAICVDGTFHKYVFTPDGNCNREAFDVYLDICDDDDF
Sequence of UniProt Q96NC0 (Q96NC0 whole entry, looked up): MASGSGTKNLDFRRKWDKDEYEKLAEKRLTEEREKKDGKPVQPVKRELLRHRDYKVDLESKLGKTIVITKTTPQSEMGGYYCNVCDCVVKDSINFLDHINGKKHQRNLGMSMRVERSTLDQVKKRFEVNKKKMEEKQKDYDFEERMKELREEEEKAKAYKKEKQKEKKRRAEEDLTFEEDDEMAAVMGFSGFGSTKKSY
Sequence of UniProt Q9P1Q0 (Q9P1Q0 whole entry, looked up): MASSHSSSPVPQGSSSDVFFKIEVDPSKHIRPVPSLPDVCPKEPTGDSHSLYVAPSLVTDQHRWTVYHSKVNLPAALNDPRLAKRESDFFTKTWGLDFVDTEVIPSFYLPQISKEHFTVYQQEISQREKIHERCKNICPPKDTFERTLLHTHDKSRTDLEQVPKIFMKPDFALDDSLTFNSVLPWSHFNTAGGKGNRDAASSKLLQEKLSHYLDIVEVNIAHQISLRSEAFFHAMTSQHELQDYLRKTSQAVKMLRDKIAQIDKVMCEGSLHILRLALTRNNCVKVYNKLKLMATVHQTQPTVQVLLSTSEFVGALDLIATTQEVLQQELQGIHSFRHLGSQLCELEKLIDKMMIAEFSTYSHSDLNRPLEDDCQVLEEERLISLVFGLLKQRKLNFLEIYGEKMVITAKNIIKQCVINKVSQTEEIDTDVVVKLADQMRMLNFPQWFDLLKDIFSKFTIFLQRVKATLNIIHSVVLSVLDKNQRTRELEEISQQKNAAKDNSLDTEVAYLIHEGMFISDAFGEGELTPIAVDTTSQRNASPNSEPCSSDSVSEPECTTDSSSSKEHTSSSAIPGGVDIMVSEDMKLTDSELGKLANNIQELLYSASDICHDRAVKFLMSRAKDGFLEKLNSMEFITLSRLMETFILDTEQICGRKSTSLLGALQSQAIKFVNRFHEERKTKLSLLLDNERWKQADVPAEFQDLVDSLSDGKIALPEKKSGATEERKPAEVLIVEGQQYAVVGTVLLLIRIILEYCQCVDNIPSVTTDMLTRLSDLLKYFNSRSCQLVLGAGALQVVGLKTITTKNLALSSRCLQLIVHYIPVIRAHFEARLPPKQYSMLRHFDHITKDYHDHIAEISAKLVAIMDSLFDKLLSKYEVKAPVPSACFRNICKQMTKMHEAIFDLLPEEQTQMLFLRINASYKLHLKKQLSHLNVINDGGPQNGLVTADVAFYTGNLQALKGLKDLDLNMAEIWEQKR
Sequence of UniProt Q9Y4E6 (Q9Y4E6 whole entry, looked up): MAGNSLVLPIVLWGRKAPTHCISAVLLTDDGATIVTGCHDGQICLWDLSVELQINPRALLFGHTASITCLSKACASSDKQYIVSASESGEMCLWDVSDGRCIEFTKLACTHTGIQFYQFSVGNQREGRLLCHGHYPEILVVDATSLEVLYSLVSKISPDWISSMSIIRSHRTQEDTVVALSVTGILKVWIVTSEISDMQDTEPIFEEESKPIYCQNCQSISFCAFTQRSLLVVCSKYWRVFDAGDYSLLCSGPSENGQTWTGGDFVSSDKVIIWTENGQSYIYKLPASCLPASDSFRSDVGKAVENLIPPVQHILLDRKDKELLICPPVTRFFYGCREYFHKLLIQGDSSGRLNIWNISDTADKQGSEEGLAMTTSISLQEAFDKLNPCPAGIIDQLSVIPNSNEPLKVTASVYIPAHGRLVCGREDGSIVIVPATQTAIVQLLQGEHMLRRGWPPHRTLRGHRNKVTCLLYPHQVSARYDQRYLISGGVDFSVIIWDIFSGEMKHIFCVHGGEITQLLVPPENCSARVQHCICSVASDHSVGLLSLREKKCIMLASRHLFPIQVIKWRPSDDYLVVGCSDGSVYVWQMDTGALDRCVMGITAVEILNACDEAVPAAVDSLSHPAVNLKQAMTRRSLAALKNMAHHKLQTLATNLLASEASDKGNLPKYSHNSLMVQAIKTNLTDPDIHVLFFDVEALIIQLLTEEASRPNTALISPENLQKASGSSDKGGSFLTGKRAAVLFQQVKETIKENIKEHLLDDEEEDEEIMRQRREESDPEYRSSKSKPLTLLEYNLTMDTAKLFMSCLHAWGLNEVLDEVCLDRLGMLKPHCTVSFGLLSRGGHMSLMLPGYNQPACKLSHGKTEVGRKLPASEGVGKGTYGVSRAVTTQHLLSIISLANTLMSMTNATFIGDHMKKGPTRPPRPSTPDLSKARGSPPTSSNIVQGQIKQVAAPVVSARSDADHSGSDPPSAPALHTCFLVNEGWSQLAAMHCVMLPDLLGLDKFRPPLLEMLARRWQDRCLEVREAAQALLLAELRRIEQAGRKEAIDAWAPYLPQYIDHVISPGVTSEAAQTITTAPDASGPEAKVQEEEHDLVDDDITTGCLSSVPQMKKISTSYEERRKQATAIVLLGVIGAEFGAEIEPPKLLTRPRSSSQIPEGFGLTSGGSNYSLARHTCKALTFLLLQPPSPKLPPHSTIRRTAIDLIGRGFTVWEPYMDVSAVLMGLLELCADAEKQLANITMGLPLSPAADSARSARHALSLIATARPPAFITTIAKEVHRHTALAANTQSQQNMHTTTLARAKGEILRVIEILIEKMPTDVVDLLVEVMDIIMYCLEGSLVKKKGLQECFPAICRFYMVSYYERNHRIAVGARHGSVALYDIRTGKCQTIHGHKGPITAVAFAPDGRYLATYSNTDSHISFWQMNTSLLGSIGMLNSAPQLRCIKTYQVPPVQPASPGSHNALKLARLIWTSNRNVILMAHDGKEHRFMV
Sequence of UniProt Q96AX1 (Q96AX1 whole entry, looked up): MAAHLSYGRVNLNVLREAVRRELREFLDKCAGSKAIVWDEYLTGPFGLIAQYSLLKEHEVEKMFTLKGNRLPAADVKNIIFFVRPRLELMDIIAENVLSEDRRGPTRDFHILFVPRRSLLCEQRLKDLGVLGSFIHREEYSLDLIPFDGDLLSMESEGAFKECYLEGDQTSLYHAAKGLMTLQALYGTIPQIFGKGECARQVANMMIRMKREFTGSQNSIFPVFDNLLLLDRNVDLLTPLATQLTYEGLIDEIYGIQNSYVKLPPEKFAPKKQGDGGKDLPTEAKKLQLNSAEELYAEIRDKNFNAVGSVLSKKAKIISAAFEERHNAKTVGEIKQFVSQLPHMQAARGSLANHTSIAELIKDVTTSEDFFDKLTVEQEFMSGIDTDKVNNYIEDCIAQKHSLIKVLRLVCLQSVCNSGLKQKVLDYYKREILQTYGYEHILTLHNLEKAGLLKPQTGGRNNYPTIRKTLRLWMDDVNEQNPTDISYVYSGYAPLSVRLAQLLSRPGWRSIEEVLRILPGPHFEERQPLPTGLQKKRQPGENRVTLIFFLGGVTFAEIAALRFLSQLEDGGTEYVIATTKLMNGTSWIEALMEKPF
Sequence of UniProt Q9BZI7 (Q9BZI7 whole entry, looked up): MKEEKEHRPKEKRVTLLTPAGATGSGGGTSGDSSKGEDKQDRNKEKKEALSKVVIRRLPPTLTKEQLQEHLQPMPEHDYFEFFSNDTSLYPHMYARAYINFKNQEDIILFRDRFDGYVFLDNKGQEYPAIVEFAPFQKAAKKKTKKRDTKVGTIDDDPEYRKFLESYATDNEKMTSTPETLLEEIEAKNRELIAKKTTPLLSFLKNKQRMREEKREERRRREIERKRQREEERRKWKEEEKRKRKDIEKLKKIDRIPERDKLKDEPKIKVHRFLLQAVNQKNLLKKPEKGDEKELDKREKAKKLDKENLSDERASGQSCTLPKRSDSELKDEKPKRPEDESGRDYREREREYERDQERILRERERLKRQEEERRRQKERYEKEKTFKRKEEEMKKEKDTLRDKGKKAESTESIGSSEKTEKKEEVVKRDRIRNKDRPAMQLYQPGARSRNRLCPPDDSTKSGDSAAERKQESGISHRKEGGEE
Sequence of UniProt Q5MNZ9 (Q5MNZ9 whole entry, looked up): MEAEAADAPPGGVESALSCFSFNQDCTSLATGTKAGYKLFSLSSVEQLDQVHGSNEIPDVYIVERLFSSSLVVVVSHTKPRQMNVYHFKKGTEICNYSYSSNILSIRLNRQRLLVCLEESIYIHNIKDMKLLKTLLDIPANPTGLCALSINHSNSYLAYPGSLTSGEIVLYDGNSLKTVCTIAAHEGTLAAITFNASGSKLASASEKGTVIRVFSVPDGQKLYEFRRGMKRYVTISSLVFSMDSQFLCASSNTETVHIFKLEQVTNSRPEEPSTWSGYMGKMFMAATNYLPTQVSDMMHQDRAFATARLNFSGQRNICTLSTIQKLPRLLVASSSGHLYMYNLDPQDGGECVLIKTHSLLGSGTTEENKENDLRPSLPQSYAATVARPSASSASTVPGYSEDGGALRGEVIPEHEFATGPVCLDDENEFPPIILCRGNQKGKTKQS
Sequence of UniProt Q9HAD4 (Q9HAD4 whole entry, looked up): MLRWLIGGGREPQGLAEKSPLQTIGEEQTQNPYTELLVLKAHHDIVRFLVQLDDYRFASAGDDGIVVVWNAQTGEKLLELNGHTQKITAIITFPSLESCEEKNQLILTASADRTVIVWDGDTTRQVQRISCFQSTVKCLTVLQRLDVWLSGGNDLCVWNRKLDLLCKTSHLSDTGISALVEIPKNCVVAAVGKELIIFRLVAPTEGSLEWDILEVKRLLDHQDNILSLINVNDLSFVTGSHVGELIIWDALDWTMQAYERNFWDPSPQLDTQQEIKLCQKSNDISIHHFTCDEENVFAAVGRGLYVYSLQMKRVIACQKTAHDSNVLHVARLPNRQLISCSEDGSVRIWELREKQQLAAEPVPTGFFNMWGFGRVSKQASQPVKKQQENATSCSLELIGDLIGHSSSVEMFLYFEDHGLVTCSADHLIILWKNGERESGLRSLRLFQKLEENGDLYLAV

Row | Target | log2 fold change [1] | log2 fold change [2] | log2 fold change [3] | log2 fold change [4] | log2 fold change [5] | log2 fold change [6] | log2 fold change [7] | log2 fold change [8] | log2 fold change [9] | log2 fold change [10] | log2 fold change [11] | log2 fold change [12] | log2 fold change [13] | log2 fold change [14] | log2 fold change [15] | log2 fold change [16] | log2 fold change [17] | log2 fold change [18] | log2 fold change [19] | log2 fold change [20]
1 | ZMAT2 (UniProt Q96NC0) | 0.006 | 0.003 | -0.005 | 0.02 | -0.034 | -0.035 | -0.028 | 0.042 | 0.053 | -0.043 | -0.014 | 0.037 | 0.022 | 0.027 | 0.033 | -0.066 | -0.013 | -0.044 | 0.002 | -0.03
2 | UPF3B (UniProt Q9BZI7) | 0.005 | 0.021 | 0.007 | -0.171 | 0.016 | 0.037 | 0.031 | 0.003 | -0.012 | 0.067 | -0.016 | 0.012 | 0.004 | 0.014 | 0.005 | -0.013 | 0.014 | 0.022 | -0.025 | -0.003
3 | VAV3 isoform 4 (UniProt Q9UKW4) | -0.167 | -0.057 | -0.217 | -0.655 (active) | -0.008 | 0.135 | -0.093 | 0.325 | 0.023 | 0.242 | 0.155 | -0.028 | -0.061 | -0.055 | 0.08 | 0.121 | -0.012 | -0.017 | -0.054 | 0.038
4 | WDR41 (UniProt Q9HAD4) | 0.013 | 0.099 | 0.022 | -0.037 | -0.026 | 0.149 | -0.069 | 0.241 (active) | -0.065 | 0.126 | -0.012 | -0.023 | 0.028 | -0.011 | 0.005 | -0.036 | -0.077 | -0.009 | -0.032 | -0.017
5 | VASP (UniProt P50552) | -0.006 | 0.004 | 0.007 | -0.017 | 0.047 | 0.005 | 0.019 | -0.004 | 0.136 | 0.009 | -0.025 | -0.002 | -0.061 | -0.014 | -0.001 | 0.012 | 0.008 | -0.012 | -0.006 | 0.013
6 | WIPI1 (UniProt Q5MNZ9) | -0.021 | -0.003 | 0.058 | -0.013 | -0.014 | 0.017 | 0.039 | -0.013 | -0.038 | -0.038 | 0.011 | -0.198 | 0.06 | 0.314 (active) | -0.028 | 0.013 | 0.003 | -0.011 | 0.009 | 0.011
7 | WDR45 isoform 2 (UniProt Q9Y484) | -0.002 | -0.011 | -0.048 | -0.229 (active) | -0.04 | -0.051 | -0.025 | 0.054 | -0.047 | 0.179 | 0.04 | -0.01 | -0.085 | -0.027 | 0.049 | 0.06 | 0.009 | 0.013 | -0.042 | -0.028
8 | ZMYND8 isoform 19 (UniProt Q9ULU4) | -0.017 | -0.044 | -0.109 | -0.105 | -0.006 | 0.092 | 0.035 | 0.001 | -0.028 | 0.049 | -0.011 | -0.056 | -0.019 | 0.022 | 0.036 | -0.073 | -0.025 | -0.004 | 0.009 | 0.043
9 | ZC2HC1A (UniProt Q96GY0) | 0.004 | 0.056 | -0.009 | -0.082 | 0 | 0.053 | 0.007 | -0.021 | 0.052 | 0.103 | 0 | 0.005 | -0.085 | 0.002 | 0.1 | -0.082 | -0.02 | -0.014 | 0.04 | -0.092
10 | UTP3 (UniProt Q9NQZ2) | 0.002 | -0.031 | -0.094 | -0.008 | 0.031 | -0.007 | -0.027 | 0.066 | -0.061 | 0.029 | -0.106 | 0.008 | -0.048 | -0.054 | -0.023 | 0.014 | 0.051 | 0.065 | 0.002 | 0
11 | WDR7 (UniProt Q9Y4E6) | -0.029 | -0.037 | -0.058 | -0.076 | -0.008 | 0.014 | -0.012 | 0.043 | -0.04 | 0.085 | 0.001 | -0.018 | -0.088 | -0.011 | 0.003 | -0.016 | -0.032 | 0.014 | 0.007 | -0.03
12 | ZNHIT6 (UniProt Q9NWK9) | 0.042 | 0.006 | -0.006 | 0.061 | -0.002 | 0.008 | -0.029 | -0.024 | -0.026 | -0.004 | -0.023 | 0 | -0.037 | -0.005 | 0.004 | -0.04 | 0.014 | 0.087 | 0.028 | -0.022
13 | VPS33A (UniProt Q96AX1) | 0 | -0.005 | -0.025 | -0.03 | 0.039 | -0.043 | 0.01 | 0 | 0.014 | 0.036 | -0.007 | -0.004 | -0.007 | -0.027 | 0.045 | -0.018 | -0.006 | 0.041 | 0.021 | -0.034
14 | VPS54 (UniProt Q9P1Q0) | -0.018 | 0.068 | -0.296 | -0.263 | -0.012 | 0.399 | 0.047 | 0.066 | 0.431 | 0.395 | 0.013 | -0.041 | -0.112 | 0.205 | 0.146 | -0.409 (active) | -0.111 | 0.065 | 0.089 | -0.121
15 | ZNF598 isoform 3 (UniProt Q86UK7) | 0.027 | 0.005 | 0.006 | -0.01 | -0.01 | 0.023 | 0.048 | 0.024 | -0.012 | 0.015 | -0.004 | -0.022 | -0.063 | 0.031 | 0.032 | -0.023 | -0.019 | 0.01 | 0.011 | 0.029
16 | VPS28 (UniProt Q9UK41) | 0.038 | -0.005 | 0.051 | -0.132 | -0.032 | 0.018 | -0.03 | -0.005 | 0.034 | 0.034 | -0.031 | 0.034 | 0.021 | 0.004 | 0.086 | 0.081 | 0.029 | -0.038 | 0.012 | -0.027

— the supplement of paper PMC10849652
